We go through 35 compounds from PubChem BioAssay AID602143 (Vanderbilt Specialized Chemistry Center, 2011).

The assay concerns the target Phospholipase D2 (Homo sapiens) (UniProt O14939). Kind of assay: cellular phospholipase D2 activity inhibition – cell-based, HEK293, single concentration (AID 602143).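 Also: tested at 200 nM.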 The following applies: HEK293 cellular PLD2 activity, percent of control; active compounds read low.

Values joined by “and” are separate entries in the source; they are usually repeats but may differ in a detail not shown here. Identical values can stand only once. Values without a mark were called inactive. Active and inactive are the calls of the source. Rule as the data show it: active = remaining activity below about 50%; inactive = the rest.

Sequence of Phospholipase D2 (Homo sapiens) (O14939 whole entry, looked up): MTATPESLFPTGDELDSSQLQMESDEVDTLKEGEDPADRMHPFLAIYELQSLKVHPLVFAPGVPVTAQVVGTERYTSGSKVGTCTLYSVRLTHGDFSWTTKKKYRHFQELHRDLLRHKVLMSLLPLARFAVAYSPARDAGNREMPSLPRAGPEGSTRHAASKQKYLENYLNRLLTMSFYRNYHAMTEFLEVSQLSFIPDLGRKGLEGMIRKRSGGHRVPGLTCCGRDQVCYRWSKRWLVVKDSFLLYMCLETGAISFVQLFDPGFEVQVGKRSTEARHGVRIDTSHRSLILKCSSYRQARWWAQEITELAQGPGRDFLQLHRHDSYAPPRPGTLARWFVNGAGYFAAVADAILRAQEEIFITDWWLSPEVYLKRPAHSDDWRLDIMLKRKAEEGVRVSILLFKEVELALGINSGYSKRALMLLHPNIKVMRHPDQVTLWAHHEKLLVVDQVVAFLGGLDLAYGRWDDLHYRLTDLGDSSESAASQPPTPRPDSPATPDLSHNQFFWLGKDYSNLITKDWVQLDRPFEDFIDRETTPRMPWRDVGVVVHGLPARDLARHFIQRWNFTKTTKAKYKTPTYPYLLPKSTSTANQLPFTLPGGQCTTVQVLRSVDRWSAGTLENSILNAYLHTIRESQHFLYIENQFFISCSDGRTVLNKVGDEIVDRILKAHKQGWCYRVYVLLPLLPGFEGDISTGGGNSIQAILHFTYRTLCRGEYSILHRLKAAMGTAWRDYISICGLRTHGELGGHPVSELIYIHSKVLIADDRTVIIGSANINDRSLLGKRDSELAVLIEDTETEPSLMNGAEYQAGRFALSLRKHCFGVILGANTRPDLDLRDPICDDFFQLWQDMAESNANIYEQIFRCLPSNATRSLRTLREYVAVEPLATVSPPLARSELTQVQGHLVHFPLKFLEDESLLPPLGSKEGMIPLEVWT
Sequence of Phospholipase D2 (Homo sapiens) (O14939 whole entry, looked up): as above

`O=C(CCN1CCC2(CC1)C(=O)NCN2c1ccccc1)Nc1cnc2ccccc2c1`: the remaining activity (commonly the signal under treatment as a percentage of the control signal) is 104%.
The result for `O=C(NCCN1CCC2(CC1)C(=O)NCN2c1ccc(F)c(F)c1)c1ccc(F)cc1` reads 49.6% (active); that for `C[C@@H](CN1CCC2(CC1)C(=O)NCN2c1ccccc1)NC(=O)[C@@H]1C[C@H]1c1ccccc1`, 75.9%; that for `O=C(NCCN1CCC2(CC1)C(=O)NCN2c1ccc(F)cc1)c1ccc2ccccc2c1`, 34.3% (active).
The result for `CC(C)[C@@H](CN1CCC2(CC1)C(=O)NCN2c1ccccc1)NC(=O)c1cc2cc(F)ccc2[nH]1` reads 57.1%; that for `O=C(c1ccc2ccccc2c1)N1CC(N2CCC3(CC2)C(=O)NCN3c2ccccc2)C1`, 72.6%.
Consider `CC(C)[C@@H](CN1CCC2(CC1)C(=O)NCN2c1ccccc1)NC(=O)c1ccc(Cl)cc1`, for which the remaining activity is 59.4%.
In the case of `O=C(NCCN1CCC2(CC1)C(=O)NCN2c1ccc(F)c(F)c1)c1cnc2ccccc2c1`, the remaining activity is 26.1% (active).
The result for `CCC(=O)N[C@@H](C)CN1CCC2(CC1)C(=O)NCN2c1ccccc1` reads 95.3%; that for `CCCCOc1ccc(C(=O)NCCN2CCC3(CC2)C(=O)NCN3c2cccc(F)c2)cc1`, 95.2%.
Take `O=C(c1ccc(F)c(F)c1)N1CCCC1CN1CCC(n2c(=O)[nH]c3ccccc32)CC1` (stereo not given): the remaining activity is 124% and 114%.
The result for `O=C(NCCCCCCN1CCC2(CC1)C(=O)NCN2c1ccccc1)c1ccc2ccccc2c1` reads 133%.
The result for `O=C(c1ccc(F)c(F)c1)N(CCN1CCC2(CC1)C(=O)NCN2c1cccc(F)c1)C(=O)c1ccc(F)c(F)c1` reads 106%; that for `C[C@H](CN1CCC2(CC1)C(=O)NCN2c1ccccc1)NC(=O)c1cc(Br)c(Br)o1`, 85.7%; that for `C[C@@H](CN1CCC2(CC1)C(=O)NCN2c1ccc(F)c(F)c1)NC(=O)c1ccc2ccccc2c1`, 51.2%.
Take `O=C(NCCN1CCC2(CC1)C(=O)NCN2c1ccccc1)C1C[C@H]1c1ccccc1` (stereo not given in full): the remaining activity is 98.4%.
The result for `O=C(NCCN1CCC2(CC1)C(=O)NCN2c1ccc(F)cc1)c1ccc2cc(F)ccc2c1` reads 61.1%; that for `O=C(c1ccc2ccccc2c1)N1CC(N2CCC(n3c(=O)[nH]c4ccccc43)CC2)C1`, 64.3%; that for `O=C(C#Cc1ccccc1)NCCN1CCC2(CC1)C(=O)NCN2c1ccccc1`, 47.9% (active).
The result for `O=C(NCCN1CCC2(CC1)C(=O)NCN2c1ccccc1)c1ccc(F)cc1O` reads 82.6%.
The result for `O=C(NCCN1CCC2(CC1)C(=O)NCN2c1ccccc1)C(c1ccccc1)c1ccccc1` reads 74.8%; that for `O=C(NCCN1CCC2(CC1)C(=O)NCN2c1cccc(F)c1)c1ccc(OC(F)(F)F)cc1`, 78%; that for `COc1ccc(CC(=O)NCCN2CCC3(CC2)C(=O)NCN3c2cccc(F)c2)cc1OC`, 102% and 91.9%.
`O=C(NCCN1CCC2(CC1)C(=O)NCN2c1ccc(F)c(F)c1)c1cc2cc(F)ccc2[nH]1`: the remaining activity was 10.4% (active).
Take `O=C(NCCN1CCC2(CC1)C(=O)NCN2c1ccccc1)c1ccc(-c2ccccc2)o1`: the remaining activity is 50.1%.
The result for `O=C(NCCN1CCC2(CC1)C(=O)Oc1ccccc12)c1cnc2ccccc2c1` reads 57.4%; that for `Cc1cccc(C(=O)NCCN2CCC3(CC2)C(=O)NCN3c2ccccc2)n1`, 89%.
The result for `CC(C)(C)C(=O)NCCN1CCC2(CC1)C(=O)NCN2c1cccc(F)c1` reads 74.9%; that for `O=C(NCCN1CCC2(CC1)C(=O)NCN2c1cccc(F)c1)c1cc2cc(F)ccc2[nH]1`, 0.401% (active).
Take `O=C(NCCCCCCN1CCC2(CC1)C(=O)NCN2c1ccccc1)c1cnc2ccccc2c1`: the remaining activity is 127%.
The result for `COc1cc(C(=O)NCCN2CCC3(CC2)C(=O)NCN3c2ccccc2)ccc1N` reads 38.8% (active); that for `O=C(NCCN1CCC2(CC1)C(=O)NCN2c1ccc(Cl)cc1)c1ccc(F)cc1`, 58.4%.
Consider `COc1cc(OC)cc(C(=O)NCCN2CCC3(CC2)C(=O)NCN3c2cccc(F)c2)c1`, for which the remaining activity is 84.7%.
The result for `O=C(NCCN1CCC2(CC1)C(=O)NCN2c1ccccc1)c1ncccc1F` reads 82.2%; that for `O=C(NCCN1CCC2(CC1)C(=O)NCN2c1ccccc1)c1cscn1`, 76.2%.
